High-throughput results from PubChem.
DT40 TDP1 CPT: DT40-hTDP1 cell growth loss with CPT | chicken DT40 Tdp1-/-;hTDP1 cells + 20 nM CPT, ATP luminescence, 48 h | Potency, µM (series often up to 46.2 µM), hits mostly inhibitors | 12% of 420,000 active | AID 686979; note: nearly all actives have a fitted effect of over 55% in size
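Cell growth measured by CellTiter-Glo luminescence after a minimum 48 h, 37 C compound exposure with 20 nM CPT in Tdp1-knockout DT40 cells stably expressing hTDP1, seeded 400/well; qHTS titration format.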
ELG1 DNA repair: blocks ELG1-dependent DNA repair in HEK293T cells | Potency, µM (highest dose often 46.1 µM), hits mostly inhibitors | 2.3% of 330,000 active | HEK293T ELG1-luciferase reporter, luminescence, 16 h; DNA damage induced by 5-fluorouridine; note: nearly all actives have a fitted effect of over 55% in size
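Step one: seed 2,000 cells per well. Step two: pin-transfer compound or DMSO alongside 5-fluorouridine. Step three: incubate 16 hr, 37 °C, 5% CO2. Step four: add ONE-Glo, wait 30 min, read luminescence.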
IL1B secr inh: blocks inflammasome-driven IL-1 beta release; THP-1 LPS/ATP IL-1B secretion, AlphaLISA, 16 h; active compounds read low; activity change, % at 57.5 µM; 4.7% of 360,000 active; AID 743279; in the data active = activity change below about -50%; inconclusive = mostly about -30% to -49%
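THP-1 cells pretreated 1 hr with compounds (up to 57.5 uM final), then stimulated with LPS (250 ng/mL final) plus ATP (1.25 mM final); secreted IL-1B measured by AlphaLISA after 16 hr, decreased signal indicating inhibition.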
HT1080-NT tox: kills 2HG-producing HT-1080-NT fibrosarcoma cells. 1.6% of 360,000 active. HT-1080-NT fibrosarcoma viability, CellTiter-Glo ATP luminescence, 48 h. Potency, µM (doses to about 46.1 µM), actives largely listed as cytotoxic. AID 686970;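 note: NT is the 2HG producing partner of a matched IDH1 knockdown line; nearly all actives have a fitted effect of over 55% in size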
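Viability of the 2HG-overproducing fibrosarcoma line after 48 hours of compound exposure at 37 degrees C was determined by luminescence with CellTiter-Glo, and concentration-effect curves were then fitted and categorized.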
TDP1 cell noCPT: qHTS for Inhibitors of human tyrosyl-DNA phosphodiesterase 1 (TDP1): qHTS in cells in absence of CPT. DT40 Tdp1-/- hTDP1 cells, no CPT, ATP luminescence, 48 h. Potency, µM (highest dose often 46.2 µM), usual class: inhibitors. 15% of 420,000 active. AID 686978, 2013; note: nearly all actives have a fitted effect of over 55% in size
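Cells were dispensed at 400 per well, compounds added by pin tool, plates incubated ≥48 hr at 37 °C, then CellTiter-Glo added for 30 min at room temperature before luminescence reading. Line: DT40 Tdp1-/- complemented with hTDP1; camptothecin omitted.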
HT1080 IDH1KD tx: toxicity to HT-1080 IDH1 knockdown cells (counter line). HT-1080 IDH1 knockdown viability, ATP luminescence, 48 h. Potency, µM (doses to about 46.1 µM), usual class: cytotoxic. 2% of 360,000 active. AID 686971
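Viability of IDH1-knockdown HT-1080 fibrosarcoma cells was assessed by CellTiter-Glo after 48 h at 37 °C with titrated compound; concentration-effect curves were classified by fit quality and response size.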
Of the large screens only hits and unclear results are named; the others gave an inactive call; ! = a repeat was not active. Sampled rows, rich in hits. Any-hit rate of the full collection: about 19%. Unless noted, calls come from the whole dose curve; as a rule, active = well fitted curve in the direction sought with a large enough effect; inconclusive = small, poorly fitted or top-dose-only effect, or another doubt; inactive = no such curve, though single readings can be large; an effect the other way counts as inactive or inconclusive.

CC(C)CC(=O)Nc1nnc(S(=O)(=O)Nc2ccccc2)s1	none
CC(OC(=O)Cc1ccccc1[N+](=O)[O-])C(=O)NC(=O)NC1CCCCC1 (stereo not given)	none
COc1ccc(OC)c(CC(NC(C)=O)C(=O)NC2CCN(c3c(Cc4ccccc4)c(C)nc4ncnn34)CC2)c1 (stereo not given)	ELG1 DNA repair 23µM, IL1B secr inh inconclusive, TDP1 cell noCPT inconclusive
Cc1cccc(N=Nc2ccc(O)c3ncccc23)c1	DT40 TDP1 CPT 7.3µM, ELG1 DNA repair inconclusive, HT1080-NT tox inconclusive, TDP1 cell noCPT 6.5µM, HT1080 IDH1KD tx 7.3µM
CC1(C(=O)Nc2cnc3ccccc3c2)CCN1C(=O)CCc1ccccc1 (stereo not given)	DT40 TDP1 CPT 18.4µM, TDP1 cell noCPT 18.4µM (no result: ELG1 DNA repair)
Cc1ccc(CNC(=O)CSc2c(C(C)C)cnc3c2c(=O)n(C)c(=O)n3C)cc1	DT40 TDP1 CPT 14.6µM, TDP1 cell noCPT 25.9µM (no result: ELG1 DNA repair, IL1B secr inh, HT1080-NT tox, HT1080 IDH1KD tx)
CCCCNC(=O)NCc1cnn(C)c1C	ELG1 DNA repair inconclusive
CCCCn1c(N)c(N(CC(C)C)C(=O)c2ccco2)c(=O)[nH]c1=O	none
COc1ccc(/C=N/NC(=O)c2ccn[nH]2)cc1COc1ccc(F)cc1	DT40 TDP1 CPT 16.4µM, TDP1 cell noCPT inconclusive
O=C(Nc1ccc2c(c1)OCCO2)C1C(c2ccccc2)=Nc2ccccc2N1C(=O)c1cccnc1 (stereo not given)	DT40 TDP1 CPT inconclusive, TDP1 cell noCPT inconclusive (no result: ELG1 DNA repair)
CCC(CC)NCc1ccc2c(c1)c1ccccc1n2CC	DT40 TDP1 CPT 18µM, ELG1 DNA repair inconclusive, IL1B secr inh -54, TDP1 cell noCPT 26µM
c1ccc(-c2nc(-c3cccnc3)cs2)cc1	ELG1 DNA repair inconclusive
C=CCc1ccccc1OCC(O)CN1CCN(C(=O)OCC)CC1 (stereo not given)	TDP1 cell noCPT inconclusive
COc1ccc(CCNC(=O)c2nn(-c3ccc(C)cc3)c(=O)c3c2c2ccccc2n3C)cc1OC	DT40 TDP1 CPT inconclusive, TDP1 cell noCPT 2.06µM (no result: ELG1 DNA repair, IL1B secr inh, HT1080-NT tox, HT1080 IDH1KD tx)
COc1ccc(C(=O)CSc2nnc(CN3CCCCC3)n2-c2ccc(F)cc2)cc1OC	TDP1 cell noCPT inconclusive
CN(CC(=O)Nc1ccc(Cl)c(Cl)c1)C(=O)/C=C/c1ccc(F)cc1	none
Cc1ccc(C(=O)CSc2nc3cc(C(=O)NC4CCCC4)ccc3c(=O)n2CC2CCCO2)c(C)c1 (stereo not given)	DT40 TDP1 CPT 10µM, TDP1 cell noCPT inconclusive (no result: ELG1 DNA repair, IL1B secr inh, HT1080-NT tox, HT1080 IDH1KD tx)
Cc1ccc(S(=O)(=O)Nc2cc3c(cc2C#N)OCO3)cc1C(N)=O	none
CN(CCCn1ccc(NC(=O)OCc2ccccc2)nc1=O)CCc1ccccn1	IL1B secr inh inconclusive (no result: ELG1 DNA repair)
FC(F)(F)c1cccc(Cc2noc(CN3CCCC(OCc4ccccn4)C3)n2)c1 (stereo not given)	DT40 TDP1 CPT 18.4µM, ELG1 DNA repair inconclusive, TDP1 cell noCPT 23.1µM
COC(=O)/C(C#N)=C/c1c(N2CCN(c3ccccc3)CC2)nc2c(C)cccn2c1=O	DT40 TDP1 CPT inconclusive, ELG1 DNA repair inconclusive, TDP1 cell noCPT inconclusive
NCCCNc1nc(N)c([N+](=O)[O-])c(NC2CCCCC2)n1	DT40 TDP1 CPT 4.11µM, ELG1 DNA repair inconclusive, TDP1 cell noCPT 3.66µM, HT1080 IDH1KD tx inconclusive
COC(=O)[C@@H]1CCCN1Cc1ccc2c(c1)CN(Cc1ccccc1F)CCO2	none (no result: ELG1 DNA repair, IL1B secr inh, HT1080-NT tox, HT1080 IDH1KD tx)
COc1ccc(CNC(=O)[C@H](C)N2C(=O)N3CCc4c([nH]c5ccccc45)[C@@]3(C)C2=O)cc1OC	DT40 TDP1 CPT 2.6µM, ELG1 DNA repair inconclusive, TDP1 cell noCPT 4.1µM
Clc1ccc2[nH]c3c(NCCN4CCOCC4)ncnc3c2c1	IL1B secr inh inconclusive, TDP1 cell noCPT inconclusive, HT1080 IDH1KD tx inconclusive
COCCNC(=O)c1cc(-c2ccccc2)sc1N	DT40 TDP1 CPT inconclusive, TDP1 cell noCPT inconclusive (no result: ELG1 DNA repair)
Cc1c(C(=O)OCC(=O)N(C)c2ccccc2)oc2ccccc12	ELG1 DNA repair inconclusive, TDP1 cell noCPT inconclusive
Cc1cccc(-n2c(-c3ccco3)nc3c(cnn3-c3ccccc3C)c2=O)c1	DT40 TDP1 CPT 20.6µM, TDP1 cell noCPT inconclusive (no result: ELG1 DNA repair, IL1B secr inh, HT1080-NT tox, HT1080 IDH1KD tx)
CCOC(=O)c1ccc(NC(=O)c2cnn(-c3ccc(C)cc3C)c2C2CCN(C(=O)OC(C)(C)C)CC2)cc1	DT40 TDP1 CPT inconclusive, TDP1 cell noCPT 16.4µM (no result: ELG1 DNA repair, IL1B secr inh, HT1080-NT tox, HT1080 IDH1KD tx)
CC1(Cc2cccc(C(F)(F)F)c2)C(=O)Nc2c(Cl)cccc21 (stereo not given)	DT40 TDP1 CPT inconclusive, TDP1 cell noCPT inconclusive (no result: ELG1 DNA repair)
COc1ccc(C(C(=O)Nc2ccc(F)cc2)N2CCN(CC(=O)N3CCCC3)CC2)cc1 (stereo not given)	none (no result: ELG1 DNA repair)
CCOc1ccc(CNS(=O)(=O)c2ccc3[nH]c4c(c3c2)CCCC4)cc1OC	DT40 TDP1 CPT inconclusive, TDP1 cell noCPT 23.1µM (no result: ELG1 DNA repair, IL1B secr inh, HT1080-NT tox, HT1080 IDH1KD tx)
Cc1ccc(S(=O)(=O)N/N=C\c2ccc3c(c2)OCO3)c(C)c1	DT40 TDP1 CPT inconclusive
CCc1ccccc1N(C(=O)c1snc(C(N)=O)c1N)C(C(=O)NCC1CCCO1)c1ccc(C)o1 (stereo not given)	DT40 TDP1 CPT 12µM, TDP1 cell noCPT 10µM
Cc1ccc(NC(=O)CN2CCN(C(=O)C3CC3)CC2)c(F)c1	none (no result: ELG1 DNA repair)
CCOC(=O)C1CCN(Cc2cc(C(C)(C)C)c(O)c(C(C)(C)C)c2)CC1	DT40 TDP1 CPT inconclusive, IL1B secr inh inconclusive, TDP1 cell noCPT 18.4µM
CC(C)c1onc(C(=O)Nc2ccc3c(c2)OCO3)c1[N+](=O)[O-]	DT40 TDP1 CPT inconclusive, TDP1 cell noCPT 18µM
CCCCNC(=O)c1cc(-c2ccccc2)sc1N	DT40 TDP1 CPT 14.6µM, IL1B secr inh inconclusive, TDP1 cell noCPT 16.4µM (no result: ELG1 DNA repair)
CCCSC1=NC2(CCN(C(=O)NC3CCCCC3)CC2)N=C1c1ccc(Cl)cc1	none (no result: ELG1 DNA repair, IL1B secr inh, HT1080-NT tox, HT1080 IDH1KD tx)
Cc1nn(C)c(C)c1CNC(=O)c1nn2c(c1Cl)NC(c1cccs1)CC2C(F)(F)F (stereo not given)	DT40 TDP1 CPT 16.4µM, ELG1 DNA repair inconclusive, HT1080-NT tox inconclusive, TDP1 cell noCPT 9.2µM, HT1080 IDH1KD tx inconclusive
CCNc1ncc2nc(-c3cccs3)c(=O)n(Cc3cccs3)c2n1	none (no result: ELG1 DNA repair, IL1B secr inh, HT1080-NT tox, HT1080 IDH1KD tx)
Cc1nc(/C(N)=N/OC(=O)c2c(-c3ccccc3Cl)noc2C)cs1	ELG1 DNA repair inconclusive, IL1B secr inh -88.6, HT1080-NT tox inconclusive, TDP1 cell noCPT inconclusive, HT1080 IDH1KD tx inconclusive
CCCn1nnc(NC(=O)c2ccccc2Cl)n1	ELG1 DNA repair inconclusive
Cc1cc(OCC(=O)N(Cc2ccc(N(C)C)cc2)C2CCS(=O)(=O)C2)cc(C)c1Cl (stereo not given)	DT40 TDP1 CPT inconclusive, TDP1 cell noCPT 18µM (no result: ELG1 DNA repair, IL1B secr inh, HT1080-NT tox, HT1080 IDH1KD tx)
O=C1SC(Cc2ccccc2)C(=O)N1c1ccccc1 (stereo not given)	none
Cc1ccc(OCC(O)CN2CCN(Cc3ccc4c(c3)OCO4)CC2)cc1C (stereo not given)	TDP1 cell noCPT inconclusive
CC1(Cc2ccc3c(c2)OCO3)C(=O)Nc2c(Cl)ccc(Cl)c21 (stereo not given)	DT40 TDP1 CPT inconclusive, TDP1 cell noCPT 23µM, HT1080 IDH1KD tx inconclusive (no result: ELG1 DNA repair)
